# The campaign covered roughly 390,000 compounds. About 17,000 (4.4%) were called active. Another 8% or so got no clear call; they are omitted. For the sample, actives were picked, then their nearest neighbours and some compounds at random. Unmarked numbers belong to inactive results. Calls follow the shape of the dose curve; as a rule, active = well fitted inhibition curve with a large enough effect; inconclusive = small, poorly fitted or top-dose-only effect; inactive = no such curve, though single readings can be large or run the other way.
# Target: Lysine-specific demethylase 4A (Homo sapiens) (UniProt O75164)
# Sequence (O75164 whole entry, looked up, the tested form may be a part): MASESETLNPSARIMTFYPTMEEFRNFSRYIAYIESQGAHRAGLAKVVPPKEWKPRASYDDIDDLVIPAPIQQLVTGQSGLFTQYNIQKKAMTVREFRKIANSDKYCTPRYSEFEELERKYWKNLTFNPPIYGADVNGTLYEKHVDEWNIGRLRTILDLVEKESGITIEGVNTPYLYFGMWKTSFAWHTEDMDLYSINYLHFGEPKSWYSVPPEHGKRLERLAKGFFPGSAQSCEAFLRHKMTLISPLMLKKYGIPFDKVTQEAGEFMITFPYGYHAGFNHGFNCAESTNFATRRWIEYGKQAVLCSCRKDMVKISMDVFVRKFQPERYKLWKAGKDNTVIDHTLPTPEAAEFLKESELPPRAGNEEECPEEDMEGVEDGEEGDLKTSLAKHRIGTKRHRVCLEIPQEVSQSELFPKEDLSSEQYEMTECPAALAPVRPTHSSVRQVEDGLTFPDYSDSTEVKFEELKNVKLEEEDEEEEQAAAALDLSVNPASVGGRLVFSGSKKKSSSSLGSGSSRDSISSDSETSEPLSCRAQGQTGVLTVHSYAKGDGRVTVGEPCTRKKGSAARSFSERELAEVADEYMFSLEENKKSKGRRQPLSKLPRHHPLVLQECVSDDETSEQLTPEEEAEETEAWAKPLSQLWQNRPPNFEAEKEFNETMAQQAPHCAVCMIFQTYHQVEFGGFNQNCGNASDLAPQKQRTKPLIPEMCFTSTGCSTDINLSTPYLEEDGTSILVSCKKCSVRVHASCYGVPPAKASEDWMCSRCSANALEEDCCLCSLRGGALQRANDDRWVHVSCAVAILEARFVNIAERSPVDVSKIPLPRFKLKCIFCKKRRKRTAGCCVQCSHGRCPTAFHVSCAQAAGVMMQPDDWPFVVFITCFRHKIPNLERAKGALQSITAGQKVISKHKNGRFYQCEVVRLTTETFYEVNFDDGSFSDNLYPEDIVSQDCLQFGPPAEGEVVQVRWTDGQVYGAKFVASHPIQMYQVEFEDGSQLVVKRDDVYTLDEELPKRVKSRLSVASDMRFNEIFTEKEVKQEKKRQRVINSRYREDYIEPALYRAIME
# Assay: qHTS Assay for Inhibitors of JMJD2A-Tudor Domain; also: nearly all actives have a fitted effect of over 50% in size
# Conditions: AlphaScreen JMJD2A-Tudor / H3K4me3 peptide binding; series mostly up to 114 µM; activity change, negative = inhibition: at the top concentration
# % is scaled to controls: 0 for no effect and ±100 for the full control effect; potency is read from the fitted curve at half-maximal effect.
SMILES,"activity change, negative = inhibition",Potency
Cc1cccc(Nc2nc(C)nc(N)c2S(=O)(=O)c2ccccc2)c1,-11.2%,–
Cc1ccc(NC(=O)c2ccc(CSc3ncnc4nc[nH]c34)cc2)c(C)c1,-6.81%,–
CCc1nnc(SCc2c(F)cccc2Cl)c2cc3sccc3n12,-16.5%,–
O=C(CSc1nc(-c2ccccc2)cs1)Nc1cccc([N+](=O)[O-])c1,–,inactive
Cc1ccc(Nc2ccc3cc(S(=O)(=O)N4CCCCC4)ccc3n2)cc1F,48.7%,–
COc1ccc(NC(=O)CCCN2C(=O)CCn3nc(-c4cn(C)c5ccccc45)cc32)cc1OC,-33.5%,–
COc1c(Cl)cc(C(=O)N(Cc2ccccc2F)C2CCS(=O)(=O)C2)cc1Cl (stereo unspecified),-16%,–
CC(C)(C)n1nnnc1C(c1ccccc1F)N1CCN(C(=O)c2ccco2)CC1 (stereo unspecified),6.92%,–
COc1ccc(Nc2cc(=O)oc3ccccc23)cc1,-22%,–
O=C1C(Cl)=C(Oc2ccccc2)C(=O)c2ccccc21,–,1 µM (active)
OCCN(Cc1ccccc1)Cc1ccc(Cl)cc1,–,10 µM (active)
Cc1ccc2oc3c(c(=O)c2c1)C(c1ccc(O)cc1)N(Cc1ccc2c(c1)OCO2)C3=O (stereo unspecified),-6.53%,–
COc1c(O)ccc2c1CN1CCc3cc4c(cc3C1C2)OCO4 (stereo unspecified),–,44.7 µM (active)
CCn1c(/C=C/c2ccc([N+](=O)[O-])o2)nc2ccccc2c1=O,-16.8% [at 57.1 µM],–
CCN(CC)c1ccc(NC(=O)CN2C(=O)c3cccnc3Oc3ccc(Cl)cc32)c(C)c1,-16.8%,–
CCN(CC)C(=O)CSc1nc2cc3c(cc2c(=O)n1CCCC(=O)NCc1ccc2c(c1)OCO2)OCO3,-12.7%,–
COc1ccc(CCNC(=O)c2cnc3sc(N4CCCCCC4)nn3c2=O)cc1OC,-12.7%,–
CCOc1cc(C=NNC(=O)CCCC(=O)NN=Cc2ccc(O)c(OCC)c2)ccc1O,-9.03%,–
Oc1c(C=Nc2cccc3nsnc23)ccc2ccccc12,–,89.1 µM (active)
COc1ccc(-c2cc(C(=O)N(C)CC(=O)Nc3ccccc3Cl)c3ccccc3n2)cc1OC,5.52%,–
Oc1ccc(CN2CCN(c3ncccn3)CC2)cc1,–,50.1 µM (active)
CN(C)c1cc(N)c2ccccc2n1 (tested in a mixture with another compound),–,2.82 µM (active)
CC(=O)N1CCCc2cc(S(=O)(=O)N3CCC(C(=O)NCc4ccc(F)cc4)CC3)ccc21,-10%,–
CC/C=C/C(=O)N1CC2(CC(c3cccc(NC(=O)CC)c3)=NO2)C[C@H]1C(N)=O (stereo partly specified),-15.5%,–
CCCCC(=O)OC1=CN(Cc2ccccc2)S(=O)(=O)c2ccccc21,44.4%,–
CCCCOc1ccc(C(C)(O)CCN2CCOCC2)cc1 (stereo unspecified),-11.1%,–

SMILES,"activity change, negative = inhibition",Potency
COc1ccccc1NC(=O)CSc1oc(-c2ccco2)nc1S(=O)(=O)c1ccc(Br)cc1,-23.2%,–
COc1ccc(-c2cccc(NS(=O)(=O)c3cc(C)c(OC)c(C)c3C)c2)nn1,-23.6%,–
CC(C)(C)c1ccc(C(=O)NCC(c2ccco2)S(=O)(=O)c2ccc(F)cc2)cc1 (stereo unspecified),-9.42%,–
OCCNCc1cccc(OCc2ccccc2Cl)c1,1.38%,–
COc1ccc(N2CCN(C(=O)CSc3nc4cc(OC)c(OC)cc4cc3C#N)CC2)cc1,–,56.2 µM (active)
CCCOc1ccc(C2c3c(-c4ccccc4O)n[nH]c3C(=O)N2Cc2cccnc2)cc1 (stereo unspecified),-21.1%,–
COc1ccc(C2Nc3ccccc3C(=O)N2Cc2ccc(CNC(=O)CO)cc2)cc1COc1ccc(NC(C)=O)cc1 (stereo unspecified),–,79.4 µM (active)
COc1ccc(C(F)(F)F)cc1NC(=O)c1sc2nc(-c3cccs3)ccc2c1N,-4.5%,–
CCn1cc2nc(SCc3ccccc3Cl)n(CCc3ccccc3)c(=O)c2n1,-12.3%,–
CCOc1nc(NCCN2CCOCC2)nc(Nc2ccc(C)cc2)n1,-20.1%,–
CCOC(=O)Cc1csc(NC(=O)CSc2nc(C)cc(=O)[nH]2)n1,–,20 µM (active)
Cc1cccc(C)c1NC(=O)CSc1nc2c([nH]1)c(=O)n(C)c(=O)n2C,-7.04%,–
COc1ccccc1-c1nc(C(F)(F)F)c(OC)o1,-7.87% [at 57.1 µM],–
COc1ccc(/C=N/NC(=O)C2CC2)c(OC)c1OC,-1.92%,–
COC(=O)c1ccc(Oc2nc(Nc3ccc(F)cc3)nc(N3CCCC3)n2)cc1,-6.45%,–
Cc1ccc(C)c(NC(=S)NNC(=S)Nc2ccc(C(C)C)cc2)c1,–,56.2 µM (active)
COC(=O)C1=C(C)N(c2ccc(C)cc2)/C(=C/c2ccc(O)cc2)C1=O,-17.2%,–
O=C1/C(=C/c2coc3ccc(O)cc3c2=O)SC(=S)N1c1ccccc1,-24%,–
COc1ccc(C(=O)Nc2ccc(-n3nncc3-c3ccccc3)cc2)cc1OC,-34.3%,–
Cc1nnc(OCC(=O)NCCC2=CCCCC2)c2ccccc12,-1.23%,–
CN(C)c1cc[n+](Cc2ccccc2)cc1,7.22%,–
C#CC(CCN1CCCCC1)(OC)c1ccccc1 (stereo unspecified),-6.8%,–
CCOc1cc(C2c3c(-c4ccc(Br)cc4)n[nH]c3C(=O)N2c2ccc(Cl)cc2)ccc1O (stereo unspecified),-21%,–
C=CS(=O)c1sc(Cl)c(N2CCOCC2)c1[N+](=O)[O-] (stereo unspecified),–,50.1 µM (active)
CC(=O)Nc1cc(C(=O)NCc2ccc(F)cc2)ccc1Sc1ccc(F)cc1,-11.9%,–

# Source: PubChem BioAssay AID504339 (National Center for Advancing Translational Sciences (NCATS), 2011)
